Bioassay records (PubChem)
A selection: hits, their analogues and other compounds. The true share with any hit is near 21%.
Pf growth 48h – Primary qHTS for delayed death inhibitors of the malarial parasite plastid, 48 hour incubation | P. falciparum luciferase growth in erythrocytes, 48 h | Potency, µM (top dose mostly 28.7 µM), inactives show at the top dose activity change, negative = inhibition, hits mostly inhibitors | actives 5.9% (n = 310,000) | AID 504832, 2011; further: potency means the concentration at half of the fitted maximal effect; on the % scale 0 is the no-effect control and ±100 the full control effect
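First compound was added to culture medium, then infected red cells at 0.1% parasitemia and 2% hematocrit (final). After incubation at 37 C under 5% CO2, luciferase detection reagent was dispensed and light output recorded.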
HCV inhibitor – qHTS Assay for Inhibitors of Hepatitis C Virus (HCV); Huh7.5.1 HCVcc-Cre infection, luciferase reporter, 44 h; Potency, µM (series often up to 41.8 µM), for inactives: at the top dose activity change, negative = inhibition, most hits filed as inhibitors; actives 3.4% (n = 340,000); AID 651820, 2012; further: potency means the concentration at half of the fitted maximal effect; on the % scale 0 is the no-effect control and ±100 the full control effect
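Cells seeded at 1,000/well and cultured 4 h, then compounds added followed by HCVcc-Cre virus (~0.5 moi). After 44 h further culture, luciferase substrate was added, plates held 15 min at room temperature, and luminescence read for 15 sec.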
Shiga inhibitor – A qHTS for Small Molecule Inhibitors of Shiga Toxin | Vero cells, Shiga toxin protein synthesis inhibition reporter | inhibition, % at 38.7 µM | actives 9.2% (n = 290,000) | AID 2315, 2010; in the data active means inhibition mostly above about 28%, no sharp cut-off; inactive means mostly below about 43%; further: 0% is about no effect
Pf growth 96h – Primary qHTS for delayed death inhibitors of the malarial parasite plastid, 96 hour incubation. actives 6.9% (n = 320,000). Potency, µM (titrated, usually from 28.7 µM), for the others: at the top dose activity change, negative = inhibition, most hits filed as inhibitors. AID 504834, 2011. P. falciparum luciferase reporter growth, 96 h; further: potency means the concentration at half of the fitted maximal effect; on the % scale 0 is the no-effect control and ±100 the full control effect
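Readout is luminescence from an integrated firefly luciferase in P. falciparum. Red cells, 2% hematocrit and 0.05% parasitemia final, were cultured with compound through two parasite generations (96 hours) at 37 C, 5% CO2.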
CHX counter – Cycloheximide Counterscreen for Small Molecule Inhibitors of Shiga Toxin; cell reporter, cycloheximide protein synthesis inhibition counterscreen; max response, %; actives 12% (n = 300,000); AID 2314, 2010; in the data active means max response mostly above about 13%, no sharp cut-off; inactive means mostly below about 14%; further: read at 38.3 µM for the half of the compounds with a filed dose; 0% is about no effect
AMA1-RON2 inh – qHTS for Inhibitors of AMA1-RON; Towards Development of Antimalarial Drug Lead: Primary Screen; AlphaScreen AMA1-biotinylated RON2 peptide binding; AID 720542, 2013; Potency, µM (series often up to 58.2 µM), inactives show at the highest dose activity change, negative = inhibition, most hits filed as inhibitors; Plasmodium falciparum AMA1 (3D7) - RON2 peptide interaction; actives 0.2% (n = 360,000);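 further: potency means the concentration at half of the fitted maximal effect; 0% = vehicle wells and -100% = peptide control; nearly all actives have a fitted effect of over 45% in size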
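AMA1 (3D7) with his tag at 25 nM final met compounds first, then biotinylated RON2 peptide at 25 nM; detection used donor plus acceptor beads, 10 µg/mL apiece, read by AlphaScreen after 30 min at room temperature.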
Active calls of the source: *; ? = inconclusive; / = not tested or not shown; [ ] = another dose, or the depositor's remark. Unless noted, the call rests on the fitted dose curve; in most records, active means well fitted curve in the direction sought with a large enough effect; inconclusive means small, poorly fitted or top-dose-only effect, or another doubt; inactive means no such curve, though single readings can be large; an effect the other way counts as inactive or inconclusive.

SMILES	Pf growth 48h	HCV inhibitor	Shiga inhibitor	Pf growth 96h	CHX counter	AMA1-RON2 inh
CC1CC(C)CN(C(=O)COC(=O)c2ccc(S(=O)(=O)N(C)c3ccccc3)cc2)C1 (stereo unspecified)	/	-30%	/	/	/	24%
NC(=O)c1ccc[n+]([C@@H]2O[C@H](COP(=O)([O-])OP(=O)(O)OC[C@H]3O[C@@H](n4cnc5c(N)ncnc54)[C@@H](O)[C@@H]3O)[C@@H](O)[C@@H]2O)c1	-8%[12.8 µM]	/	/	-20%[12.8 µM]	/	/
OCCN1CCN(c2ncnc3c2ncn3[C@H]2CN(Cc3cccs3)C[C@@H](CO)O2)CC1	/	/	/	/	/	-4%
COc1cccc(CSc2nnc(-c3ccco3)n2C)c1	?	10%	41	15%	40*	-2%
Cc1cc(C(=O)C(C)OC(=O)c2ccc(NC(=O)CC#N)cc2)c(C)n1-c1ccccc1 (stereo unspecified)	13µM*	?	/	8.3µM*	/	-21%
COC(=O)C1=C(C)Nc2nc3ccccc3n2C1c1cc(OC)c(OC)c(OC)c1 (stereo unspecified)	1.9µM*	-18%	-5	?	-3	-10%
CC(=C/c1ccccc1)/C=N/n1c(C)n[nH]c1=S	10%	14%	47	12µM*	30*	119%
Fc1ccc(CNc2ncccn2)cc1	18%	10%	20	-21%	7	2%
O=C(NC(=S)N1CCN(c2ccccn2)CC1)c1ccccc1	13%	10%	8	2%	-2	36%
CC(C)(C)C(=O)COC(=O)c1c2c(nc3ccccc13)CCC2	-2%	?	-16	-17%	6	-11%
CCN(CC(=O)NCc1cccs1)C(=O)/C=C/c1cc(OC)ccc1OC	12%	-8%	/	-28%	/	2%
CC1CCCCC1NC(=O)CSc1nc2ccccc2[nH]1 (stereo unspecified)	-10%	-8%	28	-15%	-2	5%
CC1=C(C(=O)Nc2ccc(CC(=O)NCc3ccccc3C)cc2)SCCO1	46%	-13%	55*	?	22*	-5%
COc1ccc(C(CNC(=O)c2cccc(S(=O)(=O)N3CCc4ccccc43)c2)N(C)C)cc1 (stereo unspecified)	/	?	/	/	/	-8%
O=S(=O)(c1ccccc1)N1N=C(c2cccs2)CC1c1ccc(F)cc1 (stereo unspecified)	?	?	37	9.3µM*	5	-15%
COc1ccc(C(=O)CSC(=S)N2CCCCC2)cc1	/	/	/	/	/	-1%
C[C@H](CO)N1C[C@H](C)[C@@H](CN(C)C(=O)Nc2ccc(C(F)(F)F)cc2)Oc2c(NS(=O)(=O)c3ccccc3)cccc2C1=O	/	10%	/	/	/	-6%
CCOC(=O)c1c(CSCc2ccccc2)oc2ccc(O)c(CN(C)C)c12	5.9µM*	?	-14	5.9µM*	-4	-12%
Cc1cccc(NC(=O)c2cc(NC(=O)c3ccccc3)ccc2N2CCCCC2)c1	/	?	-3	-4%	-5	-6%
C/C(=N\NC(=O)c1ccc2nc[nH]c2c1)c1ccc([N+](=O)[O-])cc1	16%	/	-5	-18%	6	/
CCC(CC)C(=O)Nc1ccc(Nc2ccccc2)cc1	16%	?	28	-29%	19*	-8%
O=C(Nc1ccccc1)C1=C[C@@H](C2CCCCC2)C[C@@H](OCCCCO)O1	98%	0.32µM*	172*	0%	74*	2%
Cc1cc(NC(=O)c2cccs2)ncc1NC(=O)C(C)(C)C	282%	8%	/	-7%	32*	-3%
O=C(NCc1ccncc1)C1COc2ccccc2O1 (stereo unspecified)	0%	21%	-13	81%	-4	5%
CCn1c(SCC(=O)Nc2cccc(F)c2)nc2c(c1=O)SC(C)C2 (stereo unspecified)	4.1µM*	?	4	2.6µM*	-2	-6%
CC(C)(C)c1ccc(CNc2cc(N3CCOCC3)ccc2[N+](=O)[O-])cc1	13µM*	10µM*	-13	0%	-3	?
CC1=CC(=O)C2=C(C)CC[C@H]3[C@H](C)C(=O)O[C@@H]3C12 (stereo partly specified)	/	/	19	/	20	/
Nc1ccc2nc(Cc3ccccc3)[nH]c2c1	9.3µM*	?	25	10µM*	21	8%
O=[N+]([O-])c1ccc(N2CCCC2)cc1NC(c1ccccc1)c1ccccc1	?	?	21	?	-2	-6%
